Results: PubChem BioAssay (EPA / NIEHS)
Calls of active or inactive are those of the source. How the source made its calls: active means hit-call score of the fitted dose curve at least 0.9, where 1 is the maximum; inactive means score below 0.9.

Read-out: Collagen I, COL1A1 (gene 1277)
Assay: BSK_hDFCGF_CollagenI: BioMAP Diversity Plus: hDFCGF Assay for Collagen I Biomarker Activity (AID 2284250)
Conditions: primary human foreskin fibroblasts
Description: BSK_hDFCGF is a cell-based, multiplexed-readout assay that uses foreskin fibroblast, a human skin primary cell, with measurements taken at 24 hours after chemical dosing in a 96-well plate.BSK_hDFCGF_CollagenI is an assay component measured in the BSK_hDFCGF assay. It measures Collagen I antibody related to regulation of gene protein expression using ELISA technology.Data from the assay component BSK_hDFCGF_CollagenI was analyzed at the endpoint, BSK_hDFCGF_CollagenI, in the positive analysis fitting direction relative to DMSO as the negative control and baseline of activity. Using a type of binding reporter, gain or loss-of-signal activity can be used to understand protein changes. To generalize the intended target to other relatable targets, this assay endpoint is annotated to the 'cell adhesion molecules' intended target family, where the subfamily is 'collagen'.
The levels of cell surface (or secreted, indicated by the prefix "s") biomarker endpoints were measured by ELISA. Overt cytotoxicity to cells in confluent adherent cultures (all systems other than the BT system) was assessed by measuring total protein levels using sulforhodamine B (SRB) staining in parallel cultures at the time of biomarker measurements, indicated as SRB endpoints. For proliferation assays for adherent cell types, individual cell types are cultured at sub-confluence and relative cell numbers quantified by SRB staining at time points optimized for each system (48 h: 3C and CASM3C systems; 72 h: BT and HDF3CGF systems; 96 h: SAg system). SRB was performed by staining cells with 0.1% SRB after fixation with 10% TCA and reading wells at 560 nm.Viability and proliferation of PBMC (T cells) was quantified by Alamar Blue reduction for the SAg and BT systems. For PBMC viability (referred to as PBMC Cytotoxicity within the assay endpoint names), cells were plated (75,000/well in a 96-well plate) and then chemical samples added for 1 h before addition of activators, SEB and TSST-1 (20 ng/mL final concentration each). Cells were incubated for 90 h. Then, Alamar Blue (20 uL/well) (Invitrogen, Cat DAL1100) was added for 6 h, and the plates were read with a fluorescence microplate reader at 546/580 nm (excitation/emission). For PBMC proliferation, cells were plated and activated as above but incubated for only 16 h prior to addition of Alamar Blue. Plates were read after 6 h.

Row | Structure (SMILES) | outcome
1 | O=C(O)C(F)(F)C(F)(F)C(=O)O | inactive
2 | CC(O)C(F)(F)C(F)(F)F (stereo not given) | inactive
3 | NC(=O)C(F)(F)C(F)(F)F | inactive
4 | FC(F)(F)C(F)(C(F)(F)F)C(F)(F)C(F)(F)CC1CO1 (stereo not given) | inactive
5 | OCC(F)(F)OC(F)(F)C(F)(F)OC(F)(F)C(F)(F)OC(F)(F)F | inactive
6 | O=C(O)C(F)(F)OC(F)(F)C(F)(F)OC(F)(F)F | inactive
7 | O=C(O)C(F)(F)OC(F)(F)C(F)(F)OC(F)(F)C(=O)O | inactive
8 | O=S(=O)(F)C(F)(F)C(F)(F)C(F)(F)C(F)(F)C(F)(F)C(F)(F)C(F)(F)C(F)(F)F | inactive
9 | C=CC(=O)OCC(F)(F)C(F)F | inactive
10 | COP(=O)(CCC(=O)NCO)OC | inactive
11 | OCC(F)(F)OC(F)(F)C(F)(F)OC(F)(F)CO | inactive
12 | O=C(O)C(F)(OC(F)(F)C(F)(F)C(F)(F)F)C(F)(F)F (stereo not given) | inactive
13 | OCC(F)(F)OC(F)(F)C(F)(F)OC(F)(F)C(F)(F)OC(F)(F)CO | inactive
14 | O=C(O)C=CC(F)(C(F)(F)F)C(F)(F)F | inactive
15 | COC(=O)C(F)(F)C(F)(F)OC(F)(C(F)(F)F)C(F)(F)OC(F)=C(F)F (stereo not given) | inactive
